This is an account of results in PubChem BioAssay (Tox21).

Molecules are shown by their SMILES. Records with an inconclusive call do not appear. Activity calls are given as the source filed them. The call rests on the fitted dose curve; in most records, active means well fitted cell-killing curve with a large enough effect in the repeat runs; inconclusive means weak or mixed curves, or effect the other way; inactive means flat fitted curve, though single readings scatter.
On the % scale 0 is the no-effect control and ±100 the full control effect; potency means the concentration at half of the fitted maximal effect.

This assay can be described thus: Caspase-3/7 induction in HepG2 cells by small molecules, qHTS cell viability counter screen (AID 1346981). Further: nearly all actives have a fitted effect of over 30% in size. The settings on record: CellTiter-Fluor fluorescence, 17 h; series mostly up to 92.4 µM; activity change, negative = cytotoxicity: at the top concentration. From the text: U.S. Tox21 Program National Center for Advancing Translational Sciences [NCATS] NIH Chemical Genomics Center [NCGC] U.S. Environmental Protection Agency [EPA] National Institutes of Environmental Health Sciences [NIEHS] National Toxicology Program [NTP] U.S. Food and Drug Administration [FDA] Tox21 Assay Overview: Apoptosis is a process of programmed cell death and plays a central role in the development of multicellular organisms. It is a highly regulated process and induces cell death by activating caspases, which are the members of cysteine aspartic acid-specific protease (caspase) family. Caspases involved in apoptosis are classified by their mechanism of action as initiator caspases (caspase-2, -8, -9 and -10) and executioner caspases (caspase-3, -6, and -7). Inhibition of apoptosis results in number of cancers, autoimmune diseases, inflammatory diseases and viral infection. To identify small molecule compounds that induce apoptosis, a homogeneous, luminescent Caspase-Glo 3/7 assay was used. Wild type HepG2 cells were used to screen Tox21 libraries for identifying caspase-3/7 activity inducers. Also cytotoxicity of the compounds was tested in parallel by measuring the cell viability using CellTiter-Fluor assay system in the same wells.
Tox21 Assay Protocol Summary: HepG2 cells were dispensed at 2,000 per well in 5uL of culture medium into white solid bottom 1536-well plates (Corning Life Sciences, Corning, NY) using a Multidrop Combi (Thermo Scientific, Waltham, MA) dispenser. The assay plates were incubated at 37 C and 5% CO2 for 5hr, and then 23nL of compounds dissolved in DMSO and positive control were transferred using a Pintool station ([…], San Diego, CA). The assay plates were incubated at 37C and 5% CO2 for 17hr. For cytotoxicity read, after 16hr incubation at 37C, 1uL CellTiter-Fluor reagent (Promega Corporation, Madison, WI) was added to each well of the assay plates using Flying Reagent Dispenser (FRD, Aurora Discovery, San Diego, CA). After 1hr incubation at 37C and 5% CO2, the fluorescence signal was quantified using a ViewLux plate reader (PerkinElmer, Shelton, CT).
(Quantitative high-throughput screening tests each substance at several concentrations.)
With `C=CC(=O)OCCn1c(=O)n(CCOC(=O)C=C)c(=O)n(CCOC(=O)C=C)c1=O`, the Potency is 27.3 µM (active).
In the case of `NC(=O)N1C(=O)C(C(=O)c2cc(Cl)cs2)c2cc(F)c(Cl)cc21` (stereo not given), the Potency is 54.5 µM (active).
Turning to `CCCCCCCCCOC(=O)c1ccc(O)cc1`, the Potency was 60.3 µM (active).
For the compound `CCN(C(=O)c1cc(C)cc(OC[C@H](C)Nc2ccncc2)c1)C(C)C`, the “activity change, negative = cytotoxicity” value was 2.81% [at 42.5 µM] (inactive).
`COc1cccc2c1C(=O)c1c(O)c3c(c(O)c1C2=O)C[C@@](O)(C(=O)CO)C[C@@H]3O[C@H]1C[C@H](N)[C@H](O[C@@H]2CCCCO2)[C@H](C)O1`: the Potency is 8.41 µM (active).
Consider `O=C(Oc1ccccc1)c1ccccc1C(=O)Oc1ccccc1`, for which the “activity change, negative = cytotoxicity” value was 4.74% (inactive).
With `CCc1oc2ccccc2c1C(=O)c1cc(Br)c(O)c(Br)c1`, the “activity change, negative = cytotoxicity” value was -1.31% [at 42.5 µM] (inactive).
For `Oc1cccc(-c2c3nc(c(-c4cccc(O)c4)c4ccc([nH]4)c(-c4cccc(O)c4)c4nc(c(-c5cccc(O)c5)c5ccc2[nH]5)CC4)C=C3)c1`, the Potency was 13.3 µM (active).
The same measure, in the same setting: the figure for `Cc1cc2c(cc1C(F)(F)F)N(C(=O)Nc1ccc(Oc3cccnc3C)nc1)CC2` is 27.7 µM (active).
Take `C/C=C(\C)C(=O)OCc1ccccc1`: the “activity change, negative = cytotoxicity” value was 7.27% (inactive).
Regarding `NC(=O)NS(=O)(=O)c1ccc(N)cc1`, the “activity change, negative = cytotoxicity” value was 5.03% [at 42.5 µM] (inactive).
Consider `Nc1c(Cl)cc(Cl)cc1Cl`, for which the “activity change, negative = cytotoxicity” value is -0.754% (inactive).
For the compound `CC(=O)OCC(C)OC(C)=O` (stereo not given), the “activity change, negative = cytotoxicity” value was -0.592% (inactive).
Consider `CN(C)[C@@H]1C(=O)C(C(N)=O)=C(O)[C@@]2(O)C(=O)C3=C(O)c4c(O)ccc(Cl)c4[C@@H](O)[C@H]3C[C@@H]12`, for which the “activity change, negative = cytotoxicity” value was -6.55% [at 42.5 µM] (inactive).
In the case of `CCCN(CCC)C(=O)C(CCC(=O)OCCCN1CCN(CCOC(=O)Cc2c(C)n(C(=O)c3ccc(Cl)cc3)c3ccc(OC)cc23)CC1)NC(=O)c1ccccc1` (stereo not given), the Potency was 26.6 µM (active).
Same read-out and setting: the figure for `O=S1(=O)CC(Cl)(Cl)C(Cl)(Cl)C1` is 17.2 µM (active).
In the case of `CSc1ccc(/C=C2/C(C)=C(CC(=O)O)c3cc(F)ccc32)cc1`, the “activity change, negative = cytotoxicity” value is -12% [at 42.5 µM] (inactive).
With `CCCCCCCCOC(=O)c1ccc(O)cc1`, the Potency result is “inactive”.
Take `O=c1[nH]cnc2nc[nH]c12`: the “activity change, negative = cytotoxicity” value was 7.4% [at 42.5 µM] (inactive).
For `O=C(N/N=C/c1ccccc1O)c1ccncc1`, the “activity change, negative = cytotoxicity” value was -2.82% [at 42.5 µM] (inactive).
In the case of `O=C(O)c1cc(O)c2c(c1)C(=O)c1cccc(O)c1C2=O`, the Potency is 44.6 µM (active).
Take `CCCCCCCC[N+](CCCCCCCC)(CCCCCCCC)CCCCCCCC`: the Potency is 21.6 µM (active).
In the case of `CCC(CN)=C(c1ccccc1)c1ccccc1`, the “activity change, negative = cytotoxicity” value was -11.5% [at 42.5 µM] (inactive).
Turning to `Oc1ccc(Cl)cc1Sc1cc(Cl)ccc1O`, the Potency is 38.5 µM (active).
For `Cc1cc(CCN2CCN(c3nsc4ccccc34)CC2)cc2c1NC(=O)CC2(C)C`, the Potency was 61.1 µM (active).
Consider `O=c1cccccc1O`, for which the “activity change, negative = cytotoxicity” value is 0.621% (inactive).
Take `CCCCCCCCNC(C)C(O)c1ccc(SC(C)C)cc1` (stereo not given): the Potency is 29.8 µM (active).
As to `Cc1nc(-c2ccc3c(c2)CCN(CCC2CCC(NC(=O)/C=C/c4ccc(F)cc4)CC2)CC3)no1` (stereo not given), the “activity change, negative = cytotoxicity” value was 3.82% [at 42.5 µM] (inactive).
With `CCCC(C)c1ccccc1O` (stereo not given), the “activity change, negative = cytotoxicity” value was -0.711% (inactive).
In the case of `CC(C)(C)c1ccc(C(=O)CCCN2CCC(OC(c3ccccc3)c3ccccc3)CC2)cc1`, the Potency is 29.8 µM (active).
Turning to `CCCN(CCC)c1c([N+](=O)[O-])cc(C(F)(F)F)c(N)c1[N+](=O)[O-]`, the Potency is 54.3 µM (active).
In the case of `[O-][n+]1ccccc1SSc1cccc[n+]1[O-]`, the Potency is 4.11 µM (active).
Turning to `CCCCCOC(=O)CCCC`, the “activity change, negative = cytotoxicity” value was 2.62% (inactive).
With `COCCCC/C(=N\OCCN)c1ccc(C(F)(F)F)cc1`, the “activity change, negative = cytotoxicity” value was -8.68% [at 42.5 µM] (inactive).
`COc1cc(/C=C/C(=O)O[C@H]2CC[C@]34C[C@]35CC[C@]3(C)[C@@H]([C@H](C)CCC=C(C)C)CC[C@@]3(C)[C@@H]5CC[C@H]4C2(C)C)ccc1O`: the “activity change, negative = cytotoxicity” value was 3.32% [at 42.5 µM] (inactive).
For `CCCCCCCCCCC=O`, the “activity change, negative = cytotoxicity” value is -0.977% (inactive).
With `CCc1cc(Cc2cc(CC)cc(C(C)(C)C)c2O)c(O)c(C(C)(C)C)c1`, the Potency was 54.5 µM (active).
As to `O=C(O)c1c(Cl)cccc1Cl`, the “activity change, negative = cytotoxicity” value was -0.125% (inactive).
For `Oc1cc2ccccc2c2ccccc12`, the Potency was 13.7 µM (active).
Still for that read-out and setting: the figure for `OC1(c2ccc(Cl)c(C(F)(F)F)c2)CCN(CCCC(c2ccc(F)cc2)c2ccc(F)cc2)CC1` is 18.8 µM (active).
